Source: PubChem BioAssay
An excerpt weighted towards active compounds, which were near 1.9% of everything screened.
FPR binder – human FPR ligands by binding competition, primary screen, cell-based, FPRL1 counter-screen, flow cytometry; AID 440, 2006; FPR-expressing cells, fluorescent ligand binding; 24,000 compounds, 0.74% hits; inhibition, % (no concentration beside the values); fMet-Leu-Phe receptor (Homo sapiens), P21462;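 note: 0% = buffer wells and 100% = receptor blocker peptide wells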
Proteasome disasm – inhibitors of ATP-driven 26S proteasome dissociation, primary screen, biochemical, bead-based flow cytometry, GFP-tagged proteasome; anti-FLAG beads, GFP-proteasome disassembly; inhibition of disassembly, % (test concentration not listed); 24,000 compounds, 0.2% hits; AID 751, 2007;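 active = inhibition of disassembly above about 33%, limit read from the data; inconclusive = likely self-fluorescent, control bead median signal at least 40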;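 note: plate controls were ATP control with full disassembly for no effect and ATP-gamma-S intact proteasomes for full effect; higher percent means more bead fluorescence retained so stronger block of disassembly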
FPRL1 ligand – human FPRL1 ligands by binding competition, primary screen, cell-based, FPR counter-screen, flow cytometry; N-formyl peptide receptor 2 (Homo sapiens), P25090; FPRL1-expressing cells, fluorescent ligand binding inhibition; inhibition, % (concentration not given with the values); 24,000 compounds, 0.3% hits; AID 441, 2006;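 note: 0% = buffer alone and 100% = receptor blocker peptide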
VLA-4 agonist – enhancers of LDV-FITC binding to VLA-4 integrin, primary screen, Jurkat cells, flow cytometry; activation, % at 10 µM (by protocol); 24,000 tested, under 10 active;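 active = fluorescent ligand binding to cells raised by more than 40% of the manganese-induced maximum; inconclusive = compound's own fluorescence above 85% of the ligand control signal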;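 note: 0% = ligand binding without compound and 100% = manganese-stimulated maximal binding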
Autofluor Jurkat – compound autofluorescence on Jurkat cells, primary screen, artefact control for VLA-4 allosteric ligand project, cell-based, flow cytometry; fluorescence ratio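 (tested at 10 µM compound in the well)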; active compounds read high; 1 = vehicle-only cell background; 24,000 compounds, 0.61% hits; AID 576, 2007;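 active = fluorescence ratio above 2.44, which is 1 plus 3 SD of all ratios; inconclusive = signal too bright to measure linearly, ratio around 10 or more; inactive = fluorescence ratio below 2.44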;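 note: green fluorescence of cells measured with 488 nm excitation and 530 nm emission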
VLA-4 antagonist – inhibitors of LDV-FITC binding to Mn2+-activated VLA-4, primary screen, Jurkat cells | 24,000 compounds, 0.2% hits | inhibition, % at 10 µM (by protocol) | Integrin alpha-4 (Homo sapiens), P13612 | LDV-FITC binding with Mn2+, flow cytometry; 100% = Mn2+-driven binding gain fully reversed;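 active = inhibition above 50%; inconclusive = compound itself fluorescent, judged against control cell fluorescence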;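 note: 0% = Mn2+ stimulated cells lacking compound and 100% = ligand binding without Mn2+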
* = called active by the depositor; ? = inconclusive. Cut-off read from the data, not from the text of the source, unless noted: active = inhibition above about 30%; inconclusive = no clear call, values can overlap the other calls; inactive = below that.

SMILES | FPR binder | Proteasome disasm | FPRL1 ligand | VLA-4 agonist | Autofluor Jurkat | VLA-4 antagonist
CC(C)[C@@]1(NC(=O)[C@@H]2C=C3c4cccc5[nH]cc(c45)C[C@H]3N(C)C2)O[C@@]2(O)[C@@H]3CCCN3C(=O)[C@H](Cc3ccccc3)N2C1=O | -4 | 18 | 1 | ? | 3.5* | ?
CC1CCC(C(=O)NC(C(=O)N2CCC3(CC2)OCCO3)C(C)C)CC1 (stereo not given) | -4 | 0 | 4 | 5 | 0.99 | -15
